The list is not random: actives were taken first. Their share in the collection is about 1.8%.
L3MBTL1 inh: inhibitors of human L3MBTL1. Potency, µM (titrated, usually from 57.1 µM), usual class: inhibitors. 230,000 compounds, 0.66% hits. Q9Y468. AlphaScreen L3MBTL1–H3K9me1 peptide binding; note: nearly all actives have a fitted effect of over 60% in size
Target sequence (Q9Y468 whole entry, looked up): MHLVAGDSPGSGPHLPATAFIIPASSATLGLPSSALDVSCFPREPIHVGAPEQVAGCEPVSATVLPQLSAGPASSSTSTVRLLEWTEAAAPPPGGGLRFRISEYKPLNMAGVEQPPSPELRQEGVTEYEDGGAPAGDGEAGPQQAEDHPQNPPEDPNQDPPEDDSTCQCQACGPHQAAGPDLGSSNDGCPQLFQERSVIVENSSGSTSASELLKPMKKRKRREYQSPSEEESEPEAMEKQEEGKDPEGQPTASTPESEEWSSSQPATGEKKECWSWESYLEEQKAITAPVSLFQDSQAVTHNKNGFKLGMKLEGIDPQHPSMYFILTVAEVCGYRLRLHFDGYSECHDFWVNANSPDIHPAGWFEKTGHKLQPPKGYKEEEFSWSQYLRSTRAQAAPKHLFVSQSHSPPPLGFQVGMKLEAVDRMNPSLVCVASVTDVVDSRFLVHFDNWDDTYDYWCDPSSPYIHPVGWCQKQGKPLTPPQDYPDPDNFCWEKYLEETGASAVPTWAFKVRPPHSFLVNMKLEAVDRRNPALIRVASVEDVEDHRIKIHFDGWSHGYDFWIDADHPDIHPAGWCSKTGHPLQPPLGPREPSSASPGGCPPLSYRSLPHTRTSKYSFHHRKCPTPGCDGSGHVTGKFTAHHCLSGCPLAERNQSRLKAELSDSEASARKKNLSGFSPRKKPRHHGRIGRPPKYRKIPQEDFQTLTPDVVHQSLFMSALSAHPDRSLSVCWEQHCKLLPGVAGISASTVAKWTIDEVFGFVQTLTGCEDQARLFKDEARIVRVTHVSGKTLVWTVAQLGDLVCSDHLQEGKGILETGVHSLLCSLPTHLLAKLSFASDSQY
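L3MBTL1 (50 nM) pre-complexed 30 min with biotinylated H3(1-15)K9me1 peptide (75 nM), then compounds added for 30 min at room temperature; AlphaScreen streptavidin donor/nickel chelate acceptor beads (10 ug/mL final) read after 30 min dark incubation.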
HTT ATP protect: cytoprotection in Huntington HTT-Q103 PC12 cell model | Potency, µM (highest dose often 56.4 µM), usual class: activators | 230,000 compounds, 0.14% hits | PC12 HTT-Q103 induced, cytoprotection, ATP luminescence, 40 h | AID 1471; note: nearly all actives have a fitted effect of over 45% in size
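Compounds added alongside 100 nM tebufenozide, which induces toxic Q103 huntingtin exon 1-GFP in stable PC12 cells; surviving cells quantified by luminescent ATP measurement. Medium: phenol red-free DMEM, 5% equine and 5% calf serum.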
HTT aggregate: inhibitors of mutant huntingtin aggregate formation in PC12 cells; Potency, µM (highest dose often 46.1 µM), actives largely listed as inhibitors; 220,000 compounds, 1.1% hits; AID 1688; PC12 HttQ103-GFP aggregates, Acumen cytometry, 40 h; note: nearly all actives have a fitted effect of over 60% in size
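Steps: seed 1500 PC12 HTTQ103-GFP cells/well; add tebufenozide, 100 nM final; add compound titration; add ATPLite reagent; quantify GFP aggregates by laser scanning cytometry.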
JMJD2E inh: blocks human JMJD2E demethylase activity. JMJD2E catalytic domain, FDH-coupled NADH fluorescence (FDH is formaldehyde dehydrogenase). Potency, µM (highest dose often 57.1 µM), usual class: inhibitors. 230,000 compounds, 1.6% hits; active = well fitted inhibition curve with a large enough effect, not every such curve was filed as active; inconclusive = small, poorly fitted or top-dose-only effect, or another doubt; inactive = no such curve, though single readings can be large or run the other way; note: nearly all actives have a fitted effect of over 50% in size
Large screens that a line does not name were inactive; ! = not confirmed by another sample. Unless noted, calls come from the whole dose curve; as a rule, active = well fitted curve in the direction sought with a large enough effect; inconclusive = small, poorly fitted or top-dose-only effect, or another doubt; inactive = no such curve, though single readings can be large; an effect the other way counts as inactive or inconclusive.

O=c1c2ccccc2sn1-c1cc(S(=O)(=O)N2CCOCC2)ccc1N1CCCC1	JMJD2E inh 14µM (no result: L3MBTL1 inh)
Cc1ccc2[nH]c3c(N4CCN(Cc5ccccc5)CC4)ncnc3c2c1	HTT aggregate inconclusive, JMJD2E inh inconclusive (no result: L3MBTL1 inh)
Cc1ccc(N=Cc2cccc(O)c2O)c(C)c1	L3MBTL1 inh 32µM, JMJD2E inh 14µM
COc1ccccc1N1CCN(C(c2cccs2)C(C)NC(=O)c2cccnc2)CC1 (stereo not drawn)	HTT ATP protect 5.62µM, HTT aggregate inconclusive (no result: L3MBTL1 inh)
C=CCN1C(=O)/C(=C/c2ccc(O)cc2)S/C1=N/c1nccs1	HTT aggregate inconclusive
Cc1ccc2nc(-c3ccc(NS(=O)(=O)c4ccccc4)cc3)sc2c1	none
CC(=O)[C@]1(O)Cc2c(O)c3c(c(O)c2[C@@H](O[C@H]2C[C@H](N)[C@H](O)[C@H](C)O2)C1)C(=O)c1c(O)cccc1C3=O	HTT aggregate 0.63µM (no result: L3MBTL1 inh, JMJD2E inh)
CC1(OC(=O)C2CCCC2)C(=O)C=C2C=C3CCCN3C=C2C1=O (stereo not drawn)	none (no result: L3MBTL1 inh, HTT aggregate)
O=C(COC(=O)C1CCC1)c1c[nH]c2ccccc12	none (no result: HTT ATP protect, HTT aggregate, JMJD2E inh)
N#C/C(=C\c1cc(O)c(O)c(O)c1)C(N)=O	JMJD2E inh 1µM
Cc1nc(-c2coc3c(O)c(O)ccc3c2=O)cs1	JMJD2E inh 7.1µM (no result: L3MBTL1 inh, HTT aggregate)
O=C(CCCc1cccs1)Nc1nc2c(s1)CCCC2	HTT aggregate 0.028µM (no result: HTT ATP protect)
COc1ccccc1NC(=O)c1ccccc1NS(=O)(=O)c1cccs1	none
O=C(COC(=O)C1CC1)c1c[nH]c2ccccc12	L3MBTL1 inh inconclusive, HTT aggregate 0.032µM (no result: HTT ATP protect)
CC1C(=O)NN=C1C(=O)N/N=C\c1ccc(O)cc1O (stereo not drawn)	L3MBTL1 inh 28µM, JMJD2E inh 22µM
O=S(=O)(c1ccc(NC(=S)N/N=C/c2ccc(O)c(O)c2)cc1)N1CCOCC1	L3MBTL1 inh inconclusive, JMJD2E inh 12.6µM
COc1cccc(/C=N/Nc2ncnc(Cl)c2N)c1O	L3MBTL1 inh 20µM, HTT aggregate inconclusive, JMJD2E inh 25µM
O=C(CN1CCCc2ccccc21)N/N=C/c1ccccc1	none
Cc1sc2ncn(CCC(=O)O)c(=O)c2c1C	none
Cc1cccc(C(=O)NC(=S)NNC(=O)c2ccccc2Cl)c1	JMJD2E inh inconclusive (no result: HTT ATP protect)
CCOC(=O)c1cc(CC)sc1NC(=O)C1CC(=O)NN1Cc1ccccc1 (stereo not drawn)	HTT aggregate 10µM
Oc1cccc(/C=N/N=C/c2cccc(O)c2O)c1O	none (no result: HTT ATP protect, HTT aggregate, JMJD2E inh)
c1ccc2c(c1)Cc1cc3cc4c(cc3nc1-2)OCO4	JMJD2E inh inconclusive (no result: L3MBTL1 inh, HTT aggregate)
CC[n+]1c(C=C2C=C(C)OC(C)=C2)sc2ccccc21	HTT aggregate 4µM
CCNc1ncc2nc(-c3cn(C)c4ccccc34)c(=O)n(Cc3ccc(F)cc3)c2n1	HTT ATP protect 25.1µM (no result: L3MBTL1 inh, HTT aggregate, JMJD2E inh)
CCCNC(=O)OC[C@H]1O[C@@H](CCO/N=C\[C@@H](NS(=O)(=O)c2ccc(C)cc2)[C@H](C)/C=C\CC(=O)OC)C=C[C@@H]1Oc1ccc(OC)cc1	none (no result: L3MBTL1 inh, HTT aggregate, JMJD2E inh)
COc1ccc(-c2nnc(NC(=O)c3ccccc3C)o2)cc1	JMJD2E inh inconclusive (no result: L3MBTL1 inh)
CC(C)c1[nH]nc2c1C(c1cccc(OC(=O)N3CCOCC3)c1)C(C#N)=C(N)O2 (stereo not drawn)	HTT aggregate 3.16µM
COC(=O)NC(c1cccc(C)c1)[C@]1(C(C)=O)CCOC1=O (stereo partly drawn)	none (no result: L3MBTL1 inh, HTT aggregate, JMJD2E inh)
Nc1cc(S(=O)(=O)N2CCOCC2)ccc1N1CCCCC1	none (no result: HTT ATP protect, HTT aggregate, JMJD2E inh)
CC1(C)N=C(SCC(=O)Nc2ccccc2)C(c2ccc(Cl)cc2)=N1	HTT ATP protect 18µM (no result: L3MBTL1 inh)
CC(N=Cc1cccc(O)c1O)c1ccccc1 (stereo not drawn)	JMJD2E inh 14µM (no result: L3MBTL1 inh)
CC=CC1=C(C(=O)O)N2C(=O)[C@H](NC(=O)[C@H](N)c3ccc(O)cc3)[C@@H]2SC1	none (no result: L3MBTL1 inh, JMJD2E inh)
COc1ccc(OC)c(CCNC(=O)Cn2sc3nc(C)cc(C)c3c2=O)c1	HTT aggregate inconclusive, JMJD2E inh 28µM (no result: L3MBTL1 inh)
COc1ccc2c(c1)[nH]c1c(N3CCN(Cc4ccc5c(c4)OCO5)CC3)ncnc12	HTT aggregate 8.9µM, JMJD2E inh inconclusive
COc1cccc2c1C(=O)c1c(O)c3c(c(O)c1C2=O)C[C@@](O)(C(C)=O)C[C@@H]3O[C@H]1C[C@H](N)[C@H](O)[C@H](C)O1	HTT aggregate 2.2µM!, JMJD2E inh 35µM!
N#CC(C#N)=C1C=C2C=C(N3CCCCCC3)CCC2CC1 (stereo not drawn)	HTT aggregate 0.708µM
CCc1ccc2[nH]c(=O)c(CN(Cc3nnnn3C3CCCC3)C3CCCCC3)cc2c1	JMJD2E inh inconclusive
O=[N+]([O-])c1cc(Cl)cc(/C=N/NC(=S)Nc2ccc(S(=O)(=O)N3CCOCC3)cc2)c1O	L3MBTL1 inh 3.55µM, JMJD2E inh 25.1µM

High-throughput results from PubChem BioAssay.
